Compounds with a hit are over-represented: about 2% of the library has one in this group of screens.
SKKanGAS inh = S. pyogenes SKKanGAS growth inhibitors in kanamycin, primary screen, streptokinase expression inhibitor project, SKKanGAS strain, BacTiter-Glo luminescence. inhibition, % at 7.5 µM. 300,000 tested, 1.3% active. 6 h. AID 1662, 2009;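 active = mean replicate score, as percent of positive control median, at least 50; inconclusive = mean below 50 but one replicate at or above 50; inactive = mean and every replicate below 50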;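 also: strain carries kanamycin resistance gene driven by streptokinase promoter and grows in 40 µg/ml kanamycin; loss of luminescence reflects streptokinase promoter inhibition or plain growth inhibition; 0% = median of DMSO wells and 100% = positive control at its reference dose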
CR mimetic SO = reduction of superoxide in aged yeast, primary screen, HTS. S. cerevisiae aged cells, superoxide DHE fluorescence; hits give low values. superoxide response (% of plate mean), % at 10 µM. 330,000 tested, 0.18% active. AID 2690, 2010;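 active = superoxide response under a set limit, about three screen SD below normal, cut at about 65% in these data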;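 also: yeast aged for seven days with compound at 30 °C before DHE staining; 100% = average MFI of all compound-treated wells on the plate with controls excluded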
PolyA inh = polyadenylation inhibitors in yeast reporter cells, primary screen, luminescence, S. cerevisiae | 300,000 tested, 0.02% active | S. cerevisiae SKY197-pL101 polyadenylation reporter, beta-gal luminescence; efflux-impaired pdr1/pdr3 knockout yeast; score 100 = 6 SD above DMSO | AID 1875, 2009 | activity score, % at 12 µM;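 active = lowest replicate activity score at least 50, where 100 means six control SD above control mean; inconclusive = lowest score under 50 but half or more replicates reach 50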;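 also: yeast exposed to compound for 9 h at 30 °C; higher score means more reporter readthrough which indicates perturbed polyadenylation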
Platelet DG rel = inhibitors of platelet dense granule secretion, primary screen, cell-based, MLPCN, human platelets; human platelet-rich plasma, SFLLRN dense granule ATP release, luminescence; inhibition, %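 (compounds screened at 7.5 µM in platelet-rich plasma)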; 300,000 tested, 0.22% active; AID 1663, 2009;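 active = mean replicate score, as percent of positive control, at or above 50; inconclusive = mean below 50 but at least one replicate at or above 50; inactive = mean and every replicate below 50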
Calb FLC = C. albicans growth inhibition with fluconazole, primary screen, CaCi-2 strain, Alamar Blue fluorescence; C. albicans CaCi-2 (fluconazole-resistant clinical isolate) + fluconazole, 48 h; growth inhibition, % (test concentration not listed); 300,000 tested, 0.57% active; AID 1979, 2009;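 active = growth inhibition above about 58% in most replicates, limit read from the data, passing the limit was not always enough; inconclusive = exactly half the replicates above a set limit; inactive = most replicates below a set limit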;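 also: all wells also contain fluconazole at 8 µg/ml as a sub-toxic cotreatment; 0% = median of DMSO wells and 100% = median of geldanamycin control wells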
* = called active by the depositor.

How did COc1ccc2c(c1OC)C(=O)N1N=C(c3ccc(O)cc3)CC21 (stereo unspecified) do in these assays?
SKKanGAS inh: -9.1; CR mimetic SO: 138.5; PolyA inh: -12.9; Platelet DG rel: -9.6; Calb FLC: 93.5*

Results for COc1ccccc1C(=O)Nc1ccccc1SC(=O)c1ccccc1OC ?
SKKanGAS inh: 22.4; CR mimetic SO: 108.5; PolyA inh: -18.2; Platelet DG rel: 0.0; Calb FLC: -2.0

What do the screens show for `COc1cc(OC)cc(C(=O)N[C@H](C(=O)Nc2c(C)n(C)n(-c3ccccc3)c2=O)C(C)C)c1`?
CR mimetic SO: 118.2

Results for O=C(NC(=S)Nc1cccc(Cl)c1N1CCCCC1)c1cccs1 ?
SKKanGAS inh: 60.0*; CR mimetic SO: 112.7; PolyA inh: -21.4; Platelet DG rel: 1.7; Calb FLC: 43.5

What do the screens show for `COc1cc(CNc2ccccc2Oc2cc(=O)n(C)c(=O)n2C)cc(OC)c1OC`?
SKKanGAS inh: -6.2; CR mimetic SO: 116.9; PolyA inh: -3.3; Platelet DG rel: 2.6; Calb FLC: -6.6

Results for S=C1NC[C@H](Cc2ccccc2)N1CCCCC1CCCCC1 ?
SKKanGAS inh: 15.8; CR mimetic SO: 94.5; PolyA inh: -20.1; Platelet DG rel: 0.0; Calb FLC: -21.9

What do the screens show for `Cc1cc(=O)[nH]c(N/N=C/c2c[nH]c3ccccc23)n1`?
SKKanGAS inh: -9.4; CR mimetic SO: 101.2; PolyA inh: 2.5; Platelet DG rel: -7.6; Calb FLC: -4.5

What do the screens show for `Cc1occc1C(=O)NNC(=S)NC(=O)COc1ccc(Cl)cc1Cl`?
SKKanGAS inh: 78.0*; CR mimetic SO: 120.1; PolyA inh: 6.7; Platelet DG rel: -3.7; Calb FLC: -20.6

What do the screens show for `CC(C)(C)OC(=O)NCCCC[C@H](NC(=O)c1[nH]cnc1C(=O)Nc1ccccc1)C(=O)OC(C)(C)C`?
SKKanGAS inh: 34.3; CR mimetic SO: 82.6; PolyA inh: -19.2; Platelet DG rel: 8.1; Calb FLC: 20.7

Results for Cc1noc2ncnc(SCc3ccc(C(F)(F)F)cc3)c12 ?
SKKanGAS inh: 2.5; CR mimetic SO: 102.4; PolyA inh: 7.8; Platelet DG rel: 3.3; Calb FLC: 2.2

How did CC1Cc2ccccc2N1C(=O)c1ccc(F)c(S(=O)(=O)N2CCOCC2)c1 (stereo unspecified) do in these assays?
CR mimetic SO: 107.8

Results for CCSc1n[nH]c2nc3c(c(=O)n12)C1(CCCC1)Cc1ccccc1-3 ?
SKKanGAS inh: 65.0*; CR mimetic SO: 108.5; PolyA inh: 10.4; Platelet DG rel: 22.8; Calb FLC: -5.2

Results for COc1cc2nc(SCc3ccc(Cl)cc3Cl)n(Cc3cccs3)c(=N)c2cc1OC ?
SKKanGAS inh: 4.2; CR mimetic SO: 85.5; PolyA inh: 3.3; Platelet DG rel: -11.4; Calb FLC: 80.8*

What do the screens show for `COc1cccc2c1C(=O)c1c(O)c3c(c(O)c1C2=O)C[C@@](O)(C(=O)CO)C[C@@H]3O[C@H]1C[C@H](N)[C@H](O)[C@H](C)O1`?
SKKanGAS inh: 107.2*; CR mimetic SO: 127.2; PolyA inh: -12.8; Platelet DG rel: 3.6

Results for Cc1ccc(NC(=O)c2noc3c2CCC3)cc1C ?
SKKanGAS inh: 3.5; PolyA inh: -1.3; Platelet DG rel: 12.9; Calb FLC: -1.6

Results for CC(C)c1ccc2oc(-c3ccc(NC(=O)c4ncn[nH]4)cc3)nc2c1 ?
SKKanGAS inh: 3.9; CR mimetic SO: 96.7; PolyA inh: 11.3; Platelet DG rel: -3.3; Calb FLC: 88.1*

What do the screens show for `O=S(=O)(c1cccc(COc2c(Cl)cccc2Cl)c1)N1CCOCC1`?
SKKanGAS inh: -1.5; CR mimetic SO: 103.2; PolyA inh: -7.0; Platelet DG rel: -6.8; Calb FLC: -0.6

What do the screens show for `COc1ccc(Sc2ccc(NC(=O)c3ccccc3Cl)cc2C#N)cc1`?
SKKanGAS inh: 52.3*; CR mimetic SO: 93.9; PolyA inh: -13.8; Platelet DG rel: 13.4; Calb FLC: 3.5

What do the screens show for `CCOC(=O)c1c2c(n(C)c1COC)C(=O)C(=O)c1ccc(Br)cc1-2`?
SKKanGAS inh: 88.1*; CR mimetic SO: 102.3; PolyA inh: 3.4; Platelet DG rel: -1.2; Calb FLC: -36.2

What do the screens show for `N=C1/C(=C/c2ccc(-c3cccc(C(=O)O)c3)o2)C(=O)N=C2SC=C(c3ccccc3)N12`?
SKKanGAS inh: 78.8*; CR mimetic SO: 104.0; PolyA inh: 6.0; Platelet DG rel: 10.7; Calb FLC: 32.1

What do the screens show for `CCCn1nnc(NC(=O)c2ccc3ccccc3c2)n1`?
SKKanGAS inh: -8.8; CR mimetic SO: 99.8; PolyA inh: 17.3; Platelet DG rel: -0.5; Calb FLC: 3.7

How did O=C(N/N=C/c1ccccn1)c1cc(-c2ccc(Cl)cc2)nc2ccccc12 do in these assays?
SKKanGAS inh: 61.5*; CR mimetic SO: 99.5; PolyA inh: -21.3; Platelet DG rel: 6.8; Calb FLC: 60.8*

How did CC(=O)N/N=C/c1c(C)[nH]n(-c2ccccc2)c1=O do in these assays?
SKKanGAS inh: -13.3; CR mimetic SO: 112.4; PolyA inh: 3.3; Platelet DG rel: -6.8; Calb FLC: -8.3

Results for COc1cc2cc(CCO)oc(=O)c2cc1OC ?
CR mimetic SO: 95.5

What do the screens show for `COc1ccc(C2NC(=O)c3ccccc3O2)cc1` (stereo unspecified)?
SKKanGAS inh: -1.1; CR mimetic SO: 97.2; PolyA inh: -10.0; Platelet DG rel: -2.1; Calb FLC: -7.9

How did Cc1ccc(Cl)cc1NC(=O)N[C@@H](CC(C)C)C(=O)O do in these assays?
SKKanGAS inh: -2.5; CR mimetic SO: 93.6; PolyA inh: 23.1; Platelet DG rel: 6.3; Calb FLC: -6.0

What do the screens show for `CCCN(CCC)S(=O)(=O)c1ccc(C(=O)Nc2nnc(-c3cccc(OC)c3)o2)cc1`?
SKKanGAS inh: 108.1*; CR mimetic SO: 103.3; PolyA inh: 2.1; Platelet DG rel: -2.1; Calb FLC: -0.7

Results for COc1ccc(NS(=O)(=O)c2cc([N+](=O)[O-])ccc2N/N=C\c2c(C)[nH]c3ccccc23)cc1 ?
SKKanGAS inh: 27.4; CR mimetic SO: 102.7; PolyA inh: -16.9; Platelet DG rel: 13.8; Calb FLC: 1.9

How did CSCCC(NC(=O)c1ccc([N+](=O)[O-])cc1Cl)C(=O)OC1CCCCC1=O (stereo unspecified) do in these assays?
SKKanGAS inh: -2.5; CR mimetic SO: 107.3; PolyA inh: -0.5; Platelet DG rel: 32.9; Calb FLC: -6.7

What do the screens show for `O=[N+]([O-])c1ccc(/C=N/NC2=NS(=O)(=O)c3ccccc32)cc1`?
SKKanGAS inh: -5.7; CR mimetic SO: 102.2; PolyA inh: 26.9; Platelet DG rel: -4.8; Calb FLC: -15.8

How did CCN(Cc1ccccc1)S(=O)(=O)c1ccc(C(=O)Nc2nnc(-c3ccccc3OC)o2)cc1 do in these assays?
SKKanGAS inh: 93.6*; CR mimetic SO: 115.4; PolyA inh: 5.2; Platelet DG rel: 0.2; Calb FLC: 82.7*
